# Experimental data from PubChem BioAssay (NCATS).
# Values without a mark were called inactive. Calls come from the whole dose curve; as a rule, active = well fitted inhibition curve with a large enough effect; inconclusive = small, poorly fitted or top-dose-only effect; inactive = no such curve, though single readings can be large or run the other way.
# Assay: qHTS assay for measurement of the activity of small molecule inhibitors on Zika virus induced Caspase-3 activity in human astrocytoma cells (AID 1224859)
# Details: SNB-19 ZIKV-induced caspase-3/7, luminescence, 6 h; series mostly up to 45.7 µM; activity change, negative = inhibition: at the top concentration
# Text: National Center for Advancing Translational Sciences [NCATS]
# Johns Hopkins University School of Medicine
# Increase in the Caspase-3 activity indicates an activation of apoptosis cell death pathway caused by Zika virus infection in certain types of neuronal cells including human neural progenitor cells (hNPCs), astrocytes, and astrocytoma cell line (SNB-19). This cell-based caspase-3 activity assay measures the increased caspase-3 activity in the astrocytoma cell line (SNB-19) after a 6-hour Zika virus infection with a luminescence readout. A decrease in the luminescence signal in this assay by small molecule treatment indicates an inhibitory effect of that small molecule on the Zika virus induced caspase-3 activity that may correlate with its effect on reduction of Zika virus caused cell death.
# The medium for SNB-19 cells is composed of RPMI 1640 (ATCC, Cat.# 30-2001), 10% fetal bovine serum (FBS) (GE healthcare Life Sciences, Cat.# SH30071.03), and 1% Pen/Strep (Gibco, Cat.# 15140-122). A Caspase-Glo 3/7 assay kit (catalog number G8092; Promega, Madison, WI) was used to detect caspase-3 activity induced by Zika virus infection in human cells. The reagent mixture was reconstituted as described in the protocol from the manufacturer. Polystyrene tissue culture treated and PDL coated white plates were obtained from Greiner Bio-One (Monroe, NC). Cells were seeded in 384- or 1536-well assay plates and cultured at 37 C with 5% CO2 for 16 to 20 hours. The typical cell seeding density in the 1536-well plate assay is 250 cells/well in 3ul medium for SNB-19 cells in tissue culture treated plates. Compounds were added to cells and incubated for one hour before addition of ZIKV solution to cells (2 FFU/cell). After incubation at 37 C with 5% CO2 for 6 hours, the reagent mixture of Caspase-Glo 3/7 assay kit was added to each well, followed by incubation at room temperature for 30 minutes. The luminescence intensity of the assay plates was measured using a ViewLux plate reader (PerkinElmer). Data were normalized by using the cell-containing wells without ZIKV as a negative control (0% induction of caspase 3/7 activity) and wells containing ZIKV infected cells (Caspase-3 activity induced) as a positive control (100% induction of caspase 3 activity). The percentage inhibitions of the increased Caspase-3 activity by small molecule inhibitors were then calculated.
row,SMILES,"activity change, negative = inhibition"
1,C=CCc1cccc(C=NNC(=O)CN2CCN(Cc3ccccc3)CC2)c1O,29%
2,O=c1[nH]nc(OCCCc2ccc(Cl)cc2)c(NCc2cccnc2)c1Br,-5.3%
3,CC1=C[C@@H]2[C@@H]([C@@H](O)C[C@@]3(C)[C@H]2C[C@@H](C)[C@]3(O)C(=O)CO)[C@@]2(C)Cc3cnn(-c4ccccc4)c3C=C12,17%
4,CN[C@@H](C)[C@H]1[C@H](O)C[C@@]2(C)[C@@H]3CC[C@H]4C(C)(C)[C@@H](NC)CC[C@@]45C[C@@]35CC[C@]12C,-13.6%
5,CO[C@H]1/C=C\O[C@@]2(C)Oc3c(C)c(O)c4c(O)c(c(C=NN5CCN(C6CCCC6)CC5)c(O)c4c3C2=O)NC(=O)C(C)=CC=C[C@H](C)[C@H](O)[C@@H](C)[C@@H](O)[C@@H](C)[C@H](OC(C)=O)[C@H]1C,14.4%
6,CCCCC(C)(C)[C@H](O)C=C[C@H]1[C@H](O)CC(=O)[C@H]1CC=CCCCC(=O)O,-1.07%
7,CC(=O)O[C@]1(C(C)=O)CC[C@H]2[C@@H]3C=C(Cl)C4=CC(=O)[C@@H]5C[C@H]5[C@]4(C)[C@@H]3CC[C@@]21C,91.6%
8,CO[C@@H]1C(N(C)C(=O)c2ccccc2)C[C@H]2O[C@]1(C)n1c3ccccc3c3c4c(c5c6ccccc6n2c5c31)C(=O)NC4=O (stereo not given in full),3.2%
9,CC[C@]1(O)C[C@H]2CN(CCC3=c4ccccc4=N[C]3[C@@](C(=O)OC)(c3cc4c(cc3OC)N(C)[C@H]3[C@@](O)(C(N)=O)[C@H](O)[C@]5(CC)C=CCN6CC[C@]43[C@@H]65)C2)C1,-23%
10,O=C(CCCN1CCN(c2ccc(F)cc2)CC1)NC1c2ccccc2CSc2ccccc21 (stereo not given),75.5%
11,CCC=CC[C@H]1C(=O)CC[C@@H]1CC(=O)OC,0%
12,COc1ccc2c(c1)CC[C@H]1[C@@H]2CC[C@]2(C)[C@@H](NCCCCCCN3C(=O)C=CC3=O)CC[C@H]12,11.8%
13,Cc1ccc(NC(=O)c2ccc(CN3CCN(C)CC3)cc2)cc1Nc1nc(-c2cccnc2)cs1,10.7%
14,CCC(c1ccc(O)cc1)C(CC)c1ccc(O)cc1 (stereo not given),-2.62%
15,Cc1ccccc1C(C(=O)NC1CCCCC1)N(C(=O)CNc1ccc(C#N)cc1)c1cccc(F)c1 (stereo not given),-1.32%
16,COc1nccc(-c2c(-c3ccc(F)cc3)ncn2C2CCNCC2)n1,-9.33%
17,Cc1cc(C(C)Nc2ccccc2)c2nc(N3CCOCC3)cc(=O)n2c1 (stereo not given),-1.97%
18,CC1=C(C(=O)Nc2cc3cn[nH]c3cc2F)C(c2ccc(C(F)(F)F)cc2)CC(=O)N1 (stereo not given),41.6%
19,CCOC(=O)[C@@H](N)CCC(=O)N[C@@H](CSCc1ccccc1)C(=O)N[C@@H](C(=O)OCC)c1ccccc1,22.4%
20,COc1cc(CNC(=O)CCCCC=CC(C)C)ccc1O,-5.21%

row,SMILES,"activity change, negative = inhibition"
1,COc1cccc(OC)c1-c1cc(C(=O)NC2(C(=O)O)C3CC4CC(C3)CC2C4)nn1-c1ccnc2cc(Cl)ccc12 (stereo not given),-1.32%
2,CCCCN(CCCC)CC(O)c1cc(Cl)cc2c1-c1ccc(Cl)cc1C2=Cc1ccc(Cl)cc1 (stereo not given),2.7%
3,C[C@]12CC[C@@H]3c4ccc(O)cc4CC[C@H]3[C@H]1[C@@H](O)[C@@H](O)[C@H]2O,-6.74%
4,CC(C)C[C@@H](C(=O)N[C@H](C(=O)OC1CCCC1)c1ccccc1)[C@H](O)C(=O)NO,10.1%
5,Cn1c(=O)c(-c2c(Cl)cccc2Cl)cc2cnc(Nc3cccc(C(=O)O)c3)nc21,17.5%
6,CC(C)CN(C[C@@H](O)[C@H](Cc1ccccc1)NC(=O)O[C@H]1CO[C@H]2OCC[C@H]21)S(=O)(=O)c1ccc(N)cc1,8.66%
7,Cc1cc(OCCCS(C)(=O)=O)cc(C)c1-c1cccc(COc2ccc3c(c2)OC[C@H]3CC(=O)O)c1,-21.5%
8,Cc1c(C(=O)Nc2ccc(N3C[C@@H](C)O[C@@H](C)C3)nc2)cccc1-c1ccc(OC(F)(F)F)cc1,64.9%
9,O=C(NCCCCN1CCOCC1)c1cc2ccccc2o1,-7.03%
10,Cc1cccc(Nc2nc(N[C@@H]3CCCC[C@H]3N)ncc2C(N)=O)c1,24.7%
11,CN1CCN(c2cccc(Nc3nc4c(-c5ccc(S(C)(=O)=O)cc5)cccn4n3)c2)CC1,47.9%
12,Nc1ccn([C@@H]2O[C@H](CO)[C@@H](O)[C@H]2O)c(=O)n1,-8.32%
13,CN1c2ccccc2C(=O)N2CCc3c([nH]c4ccccc34)C21 (stereo not given),24.8%
14,CCC[C@@H](NC(=O)[C@@H]1[C@H]2CCC[C@@H]2CN1C(=O)[C@@H](NC(=O)[C@@H](NC(=O)c1cnccn1)C1CCCCC1)C(C)(C)C)C(=O)C(=O)NC1CC1,-13.3%
15,Cc1cnc(Nc2cccc(CN3CCOCC3)c2)nc1Nc1cccc(S(=O)(=O)NC(C)(C)C)c1,27.5%
16,CN1[C@H]2CC[C@H]1CC(OC(=O)c1c[nH]c3ccccc13)C2 (stereo not given in full),40.2%
17,Cc1cc(NC(=O)Nc2ccc(N(C)C)cc2)c2cc(F)cc(F)c2n1,-12.8%
18,CCC(=C(c1ccc(O)cc1)c1ccc(OCCNC)cc1)c1ccccc1,28.6%
19,CC[C@H](C=C[C@@H](C)[C@H]1CC[C@H]2[C@@H]3CC=C4C[C@@H](O)CC[C@]4(C)[C@@H]3CC[C@]12C)C(C)C,-3.06% [at 20.5 µM]
20,Cc1ccccc1C(=O)c1ccc(Nc2ccc(Br)cc2N)cc1Cl,16.6%
